{
  "source": "PubChem BioAssay AID1030",
  "about": "(National Center for Advancing Translational Sciences (NCATS), 2008)",
  "note": "In all, about 220,000 compounds went through this assay and about 16,000 (7.3%) were called active. Another 25% or so got no clear call; they are omitted. Calls follow the shape of the dose curve; as a rule, active = well fitted inhibition curve with a large enough effect (not every such curve was filed as active); inconclusive = small, poorly fitted or top-dose-only effect, or another doubt; inactive = no such curve, though single readings can be large or run the other way. Shown is part of a subset that was picked to be rich in actives. Entries that show only a call come without a potency. Potency is read from the fitted curve at half-maximal effect.",
  "data": [
    {"biological_target": "Aldehyde dehydrogenase 1A1 (Homo sapiens) (UniProt P00352)", "sequence (P00352 whole entry, looked up)": "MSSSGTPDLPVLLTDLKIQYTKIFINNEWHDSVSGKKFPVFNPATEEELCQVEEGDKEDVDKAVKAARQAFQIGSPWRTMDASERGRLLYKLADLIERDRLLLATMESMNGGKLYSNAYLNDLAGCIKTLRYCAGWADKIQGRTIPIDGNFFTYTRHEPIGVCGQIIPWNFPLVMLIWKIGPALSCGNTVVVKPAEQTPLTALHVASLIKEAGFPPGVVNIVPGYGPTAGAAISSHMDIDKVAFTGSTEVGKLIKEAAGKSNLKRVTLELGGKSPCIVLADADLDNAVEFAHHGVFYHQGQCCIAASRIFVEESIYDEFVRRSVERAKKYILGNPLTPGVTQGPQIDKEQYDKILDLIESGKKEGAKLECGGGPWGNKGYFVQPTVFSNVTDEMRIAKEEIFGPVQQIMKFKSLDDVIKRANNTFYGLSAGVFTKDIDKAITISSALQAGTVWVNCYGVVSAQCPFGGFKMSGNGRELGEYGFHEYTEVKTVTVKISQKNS", "assay": "qHTS Assay for Inhibitors of Aldehyde Dehydrogenase 1 (ALDH1A1)", "conditions": "Purified ALDH1A1, NADH fluorescence, propionaldehyde substrate; series mostly up to 75.3 µM", "values": [
      {"smiles": "CC1Cc2ccccc2N1C(=O)CSc1nnc(-c2ccc(S(=O)(=O)N3CCCCC3)cc2)o1", "note": "(centres undefined)", "Potency": "inactive"},
      {"smiles": "CC(C)N(C)C(=O)CCc1nnc(CCc2c[nH]c3ccccc23)o1", "Potency": "inactive"},
      {"smiles": "CCc1cc2c(NC3CCCC3)ncnc2s1", "Potency": "inactive"},
      {"smiles": "CCOC(=O)c1c(-c2ccc(C)cc2C)csc1NC(=O)CSc1nnnn1C", "Potency": "inactive"},
      {"smiles": "CCOc1ccccc1-n1c(SCC(=O)N2CCCC2)nnc1-c1ccoc1C", "Potency": "inactive"},
      {"smiles": "O=S(=O)(NCC1CCCO1)c1cnc(Cl)c(Cl)c1", "note": "(centres undefined)", "Potency": "3.55 µM (active)"},
      {"smiles": "Cc1ccc(N(CCC(=O)O)S(=O)(=O)c2cccc(C(F)(F)F)c2)cc1", "Potency": "inactive"},
      {"smiles": "COc1ccc(C(=O)Oc2cc(/C=N/NS(=O)(=O)c3ccc(C)cc3)ccc2OC)cc1", "Potency": "inactive"},
      {"smiles": "CCN1CC(CN(C)Cc2nc(-c3ccc(Cl)cc3)no2)CC1=O", "note": "(centres undefined)", "Potency": "inactive"},
      {"smiles": "CCN(CC)CC(=O)Nc1sc2c(c1C(=O)c1ccccc1C)CCC2", "Potency": "inactive"},
      {"smiles": "COC(=O)C1=C(C)NC(=O)NC1/C=C/c1ccccc1", "note": "(centres undefined)", "Potency": "inactive"},
      {"smiles": "Cc1ccccc1NC(=O)NNC(=O)OC(C)(C)C", "Potency": "inactive"},
      {"smiles": "Cc1cc(C(=O)NNC(=O)c2cccc(S(=O)(=O)N3CCOCC3)c2)c2ccccc2n1", "Potency": "inactive"},
      {"smiles": "CC1=C(C(N)=O)C(c2sccc2C)n2nnnc2N1", "note": "(centres undefined)", "Potency": "20 µM (active)"},
      {"smiles": "Cc1ccc(NC(=O)CC(=O)Nc2ccc(C)cc2)cc1", "Potency": "inactive"},
      {"smiles": "Cc1c(C(=O)N2CCOCC2)[nH]c2ccc(OCc3ccccc3)cc12", "Potency": "inactive"},
      {"smiles": "CCN(CC)CCN(C(=O)c1ccc(N2C(=O)CCC2=O)cc1)c1nc2cc3c(cc2s1)OCO3", "Potency": "20 µM (active)"},
      {"smiles": "COCCNC(=O)c1ccccc1NS(=O)(=O)c1ccc(C)c([N+](=O)[O-])c1", "Potency": "inactive"},
      {"smiles": "Cc1cc([N+](=O)[O-])c(N2CCC[C@@H]2C(=O)O)c([N+](=O)[O-])c1", "Potency": "inactive"},
      {"smiles": "COCCNC(=S)N1CCC(NC(=O)C23CC4CC(CC(C4)C2)C3)CC1", "Potency": "inactive"},
      {"smiles": "CN(C)/C=C/C(=O)c1cnc2sccn2c1=O", "Potency": "inactive"},
      {"smiles": "C=C/C1=C/Cc2ccccc2[C@H](C[N+](=O)[O-])C(C(=O)OC)(C(=O)OC)C1", "Potency": "inactive"},
      {"smiles": "Cc1ccc(/C=N/NC(=O)Cn2nc(C)c(Br)c2C)o1", "Potency": "inactive"},
      {"smiles": "COCCCNC(=O)C1CCC(CNS(=O)(=O)c2ccc(OC)cc2)CC1", "note": "(centres undefined)", "Potency": "inactive"},
      {"smiles": "C=C(C)COc1ccc(-c2nc(N)ncc2-c2ccccc2OC)c(O)c1", "Potency": "inactive"},
      {"smiles": "C[C@@H](C(=O)N1CCNCC1)n1cc(CCC(=O)O)nn1", "Potency": "inactive"},
      {"smiles": "CS(=O)(=O)N1CCN(c2ccc(C(=O)NC3C4CC5CC(C4)CC3C5)cc2[N+](=O)[O-])CC1", "note": "(centres undefined)", "Potency": "14.1 µM (active)"},
      {"smiles": "O=C(/C=C/NCc1ccc(F)cc1)c1ccccc1", "Potency": "inactive"},
      {"smiles": "CCOC(=O)CCNC(=O)N1CCCC(C(=O)c2ccccc2SC)C1", "note": "(centres undefined)", "Potency": "inactive"},
      {"smiles": "O=C(NCc1ccc(F)cc1)C(c1ccccc1)N(C(=O)c1csnn1)C1CC1", "note": "(centres undefined)", "Potency": "inactive"},
      {"smiles": "CCOC(=O)CSc1nc(C)cc2c1C(=O)OC2", "Potency": "inactive"},
      {"smiles": "O=C(OCc1ccc([N+](=O)[O-])cc1)c1ccccn1", "Potency": "inactive"},
      {"smiles": "Cc1cc(C)c2nc(-c3cccnc3)cc(C(=O)Nc3ccc(S(=O)(=O)Nc4onc(C)c4C)cc3)c2c1", "Potency": "inactive"},
      {"smiles": "CCN1CCN(C(=O)CN(C)S(=O)(=O)c2ccc3ccccc3c2)CC1", "Potency": "inactive"},
      {"smiles": "N=c1c2c3c(sc2ncn1N)CCCC3", "Potency": "inactive"},
      {"smiles": "CCN(CC)S(=O)(=O)c1ccc(NC(=O)c2cccnc2Cl)c(NC(=O)c2cccnc2Cl)c1", "Potency": "7.08 µM (active)"},
      {"smiles": "COc1cc(OC)cc(C(=O)NC(=S)N2CCN(c3ccc(C(F)(F)F)cc3[N+](=O)[O-])CC2)c1", "Potency": "inactive"},
      {"smiles": "Cc1ccccc1N/N=C/c1ccc(N2CCOCC2)cc1", "Potency": "8.91 µM (active)"},
      {"smiles": "CC[N+]1(CC)CC2=Cc3ccccc3CC2C1", "note": "(centres undefined)", "Potency": "inactive"},
      {"smiles": "O=C(NCCc1c[nH]c2ccccc12)c1cc2ccccc2oc1=O", "Potency": "inactive"},
      {"smiles": "COc1ccc(-n2c(=S)[nH]c3sc4c(c3c2=O)CCc2ccccc2-4)cc1", "Potency": "3.98 µM (active)"},
      {"smiles": "CCC(=O)Nc1ccc2c(c1)nc(CCN1CCN(C)CC1)n2C", "Potency": "inactive"},
      {"smiles": "O=C(O)c1ccccc1-c1ccccc1C(=O)Nc1nccs1", "Potency": "inactive"},
      {"smiles": "Cc1c(C(=O)CN2CCOCC2)[nH]c2ccccc12", "Potency": "15 µM (active)"},
      {"smiles": "CCC(=O)c1ccc(OCC(O)Cn2nc(C)c(C(C)=O)c2C)cc1", "note": "(centres undefined)", "Potency": "inactive"},
      {"smiles": "COc1ccc2c(c1)c(=O)c(C(=O)c1ccc(Cl)cc1)cn2CC(=O)Nc1ccc(F)cc1", "Potency": "inactive"},
      {"smiles": "Cc1ccnc(SCCn2c(Br)nc3c2c(=O)[nH]c(=O)n3C)n1", "Potency": "inactive"},
      {"smiles": "Nc1ccccc1Sc1ccc(C(F)(F)F)cc1[N+](=O)[O-]", "Potency": "inactive"},
      {"smiles": "CCc1cccc(C)c1NC(=S)N(CCCN1CCN(C)CC1)Cc1cccs1", "Potency": "inactive"},
      {"smiles": "COC(=O)c1nn(-c2cccc(Cl)c2)ccc1=O", "Potency": "inactive"},
      {"smiles": "Cn1c(N)c(C(=O)COC(=O)c2cnc(Cl)c(Cl)c2)c(=O)n(C)c1=O", "Potency": "8.91 µM (active)"},
      {"smiles": "Cc1ccc(CN2CCN(Cc3cccc(C)n3)CC2CCO)cc1", "note": "(centres undefined)", "Potency": "inactive"},
      {"smiles": "NC(=O)COC(=O)/C=C/c1ccc2ccccc2n1", "Potency": "inactive"},
      {"smiles": "c1ccc2c(c1)OCCOCCOCCO2", "Potency": "inactive"}
    ]}
  ]
}
